Out of some 1,400 compounds screened, fewer than 10 were called active. About 8% were inconclusive and are not listed. Calls follow the shape of the dose curve; as a rule, active = well fitted curve in the direction sought with a large enough effect; inconclusive = small, poorly fitted or top-dose-only effect, or another doubt; inactive = no such curve, though single readings can be large or run the other way. These entries were drawn from the full list.

Transient receptor potential cation channel subfamily V member 1 (Homo sapiens), sequence (Q8NER1 whole entry, looked up): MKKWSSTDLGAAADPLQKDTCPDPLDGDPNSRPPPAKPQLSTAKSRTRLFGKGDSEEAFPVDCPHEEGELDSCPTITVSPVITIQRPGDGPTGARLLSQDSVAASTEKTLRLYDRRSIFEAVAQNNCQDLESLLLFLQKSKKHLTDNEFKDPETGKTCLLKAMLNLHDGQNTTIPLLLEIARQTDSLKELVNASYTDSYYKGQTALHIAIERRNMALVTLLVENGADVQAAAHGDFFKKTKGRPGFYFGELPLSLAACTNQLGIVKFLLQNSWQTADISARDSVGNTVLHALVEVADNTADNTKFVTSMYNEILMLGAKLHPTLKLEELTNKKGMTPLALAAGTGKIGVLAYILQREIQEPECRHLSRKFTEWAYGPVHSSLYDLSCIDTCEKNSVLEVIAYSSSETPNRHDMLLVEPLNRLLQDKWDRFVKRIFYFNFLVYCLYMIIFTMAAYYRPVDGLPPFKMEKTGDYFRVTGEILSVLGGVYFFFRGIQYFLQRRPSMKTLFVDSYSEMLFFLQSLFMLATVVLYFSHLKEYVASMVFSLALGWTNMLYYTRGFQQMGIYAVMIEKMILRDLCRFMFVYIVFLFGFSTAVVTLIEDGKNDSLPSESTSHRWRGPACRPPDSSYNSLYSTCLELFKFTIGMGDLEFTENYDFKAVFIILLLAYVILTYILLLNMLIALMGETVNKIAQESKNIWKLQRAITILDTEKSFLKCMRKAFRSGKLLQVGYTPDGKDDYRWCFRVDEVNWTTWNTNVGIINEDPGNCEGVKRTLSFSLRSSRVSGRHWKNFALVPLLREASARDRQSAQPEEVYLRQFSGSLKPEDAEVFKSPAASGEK

The test has as its target Transient receptor potential cation channel subfamily V member 1 (Homo sapiens) (UniProt Q8NER1). Kind of test: qHTS Assay for Compounds that Act as Potentiators of the Vanilloid Receptor 1: Hit Validation. Also: % of control where 0% means no effect. To be noted: TRPV1-expressing cells, Fluo-8 calcium influx, capsaicin EC20; series mostly up to 42.1 µM; activity change, positive = potentiation: at the top concentration. Put shortly:
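TRPV1 cells (2000/well, overnight 35.5 °C) loaded with Fluo-8 calcium dye 40–90 min at room temperature. FDSS fluorescence (ex 480/em 520 nm) read 3 min after compound, then 2 min after capsaicin at EC20.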
For orientation: Quantitative high-throughput screening tests each substance at several concentrations.
On to `O=C(CSc1nnc(Cc2ccccc2)o1)NC1CC2CCC1C2` (configuration not stated), for which the “activity change, positive = potentiation” value is 6.43% (inactive).

Consider `Cc1ccccc1C(=O)Nc1nnc(-c2ccc(C(C)(C)C)cc2)s1`, for which the “activity change, positive = potentiation” value is -7.15% (inactive).

Take `CCOCc1c(C(=O)Nc2ccc(OC)nc2)oc2ccccc12`: the “activity change, positive = potentiation” value is -32.4% (inactive).

For the compound `CS(=O)(=O)Nc1nc2ccccc2[nH]1`, the “activity change, positive = potentiation” value was -7.67% (inactive).

In the case of `O=C(O)c1sccc1S(=O)(=O)N1CCN(c2ccc(C(F)(F)F)cn2)CC1`, the “activity change, positive = potentiation” value was -3.75% (inactive).

Regarding `CC(=O)c1c[nH]c(C(=O)NCc2ccccc2Cl)c1`, the “activity change, positive = potentiation” value is 7.13% (inactive).

Turning to `O=C(CSc1nc(C2CC2)nc2ccccc12)N1CCCCC1`, the “activity change, positive = potentiation” value is -6.58% (inactive).

As for `NC(=O)C1(c2ccccc2)OC1c1ccccc1` (configuration not stated), the “activity change, positive = potentiation” value was -9.87% (inactive).

With `CC(=O)NS(=O)(=O)c1ccc(NC(=O)CC(C)c2ccccc2)cc1` (configuration not stated), the “activity change, positive = potentiation” value was -3.07% (inactive).

With `O=C(NNC(=O)c1cccc(O)c1)Nc1ccc([N+](=O)[O-])cc1`, the “activity change, positive = potentiation” value was 3.43% (inactive).

Regarding `CC(=O)c1cccc(Nc2nc(-c3ccccc3)nc3ccccc23)c1`, the “activity change, positive = potentiation” value is -6.61% (inactive).

For the compound `Cc1ccc2c(c1)nnn2C1CCN(C(=O)NCc2ccccc2)CC1`, the “activity change, positive = potentiation” value is -31.2% (inactive).

On to `Cc1nn(C)c(C(=O)Nc2ccc(S(=O)(=O)NC34CC5CC(CC(C5)C3)C4)cc2)c1Br`, for which the “activity change, positive = potentiation” value was -0.96% (inactive).

Turning to `Cn1c(=O)c2ccccc2n(CC(=O)Nc2ccc3c(c2)OCCO3)c1=O`, the “activity change, positive = potentiation” value was -4.73% (inactive).

For `COC(=O)CCC(=O)OC1(C)C(=O)C=C2C=C(C3CC3)N(c3ccccc3)C=C2C1=O` (configuration not stated), the “activity change, positive = potentiation” value is -6.19% (inactive).

For `O=[N+]([O-])C1C(c2ccccc2)=NOC1c1ccccc1O` (configuration not stated), the “activity change, positive = potentiation” value is -9.52% (inactive).

For `CC(/C=C/c1ccc2c(c1)OCO2)=N\NC(=O)c1ccccc1`, the “activity change, positive = potentiation” value was 6.97% (inactive).

Turning to `COc1ccc(OC)c(NC(=O)CCN2C(=O)c3ccccc3C2=O)c1`, the “activity change, positive = potentiation” value was 4.29% (inactive).

Consider `CC(C)(C)OC(=O)NCCCC[C@H](NC(=O)c1nc[nH]c1C(=O)NCc1ccc(CNC(=O)OC(C)(C)C)cc1)C(=O)OC(C)(C)C`, for which the “activity change, positive = potentiation” value was 0.195% (inactive).

`COCCN(CCOC)S(=O)(=O)c1ccc(C(=O)Nc2nnc(C3CC3)o2)cc1`: the “activity change, positive = potentiation” value is -6.89% (inactive).

Consider `N=C1/C(=C\c2ccc(-c3ccc(C(=O)O)cc3)o2)C(=O)N=C2SC=C(c3ccccc3)N12`, for which the “activity change, positive = potentiation” value was 24.5% (inactive).

Take `Cc1cccc(-n2c(=O)[nH]c3c(C(N)=O)nc(CC(C)C)nc32)c1`: the “activity change, positive = potentiation” value was 0.951% (inactive).

`Cc1c(N=c2scc(-c3ccccc3)n2C)c(=O)n(-c2ccccc2)n1C`: the “activity change, positive = potentiation” value was 4.71% (inactive).

For `CCOC(=O)c1c(C)c(C(=O)NCC2CCCO2)c(C)n1C` (configuration not stated), the “activity change, positive = potentiation” value was -7.81% (inactive).

For `CCOC(=O)N/N=C1\CCS(=O)(=O)c2ccc(Cl)cc21`, the “activity change, positive = potentiation” value was 4.78% (inactive).

`CC(=O)N1CCN(c2ccc(NC(=O)C(c3ccccc3)c3ccccc3)cc2)CC1`: the “activity change, positive = potentiation” value was -5.18% (inactive).

Regarding `Cc1sc2ncn(CC(=O)Nc3cccc(S(N)(=O)=O)c3)c(=O)c2c1-c1ccccc1`, the “activity change, positive = potentiation” value was -4.7% (inactive).

Take `Cc1cccc(C)c1OCC(=O)Nc1cccc(S(=O)(=O)N2CCCC2)c1`: the “activity change, positive = potentiation” value was -3.66% (inactive).

For the compound `CC(=O)c1cccc(NC(=S)NCCc2ccc(Cl)cc2)c1`, the “activity change, positive = potentiation” value was -37.8% (inactive).

Regarding `Cc1cc(NC(=O)C(C)C)ncc1NC(=O)c1cccc(F)c1`, the “activity change, positive = potentiation” value is -6.46% (inactive).

Consider `COc1ccc(C(C#N)c2cnccn2)cc1OC` (configuration not stated), for which the “activity change, positive = potentiation” value is 4.57% (inactive).

As for `CCc1ccccc1NC(=O)CCC(=O)c1cccs1`, the “activity change, positive = potentiation” value was 0.167% (inactive).

With `Cc1cc(C)cc(Oc2nc3ccccn3c(=O)c2/C=C(\C#N)C(=O)NC2CCS(=O)(=O)C2)c1` (configuration not stated), the “activity change, positive = potentiation” value was -10.1% (inactive).

With `Cc1ncsc1CCC(=O)N1CCCC(Nc2ccc(C(C)C)cc2)C1` (configuration not stated), the “activity change, positive = potentiation” value is -39.8% (inactive).

For the compound `CN(Cc1ccccc1Cl)C(=O)c1cc2ccccc2o1`, the “activity change, positive = potentiation” value is -15% (inactive).

For the compound `COc1cccc(/C=C/C(=O)Nc2cccc(C(C)=O)c2)c1OC`, the “activity change, positive = potentiation” value is -16.5% (inactive).

Regarding `COc1ccc(N=Nc2c(C)[nH][nH]c2=O)cc1`, the “activity change, positive = potentiation” value is 0.545% (inactive).

As for `Cc1ccc(NC(=O)CSc2nnc(-c3ccccn3)n2C)cc1`, the “activity change, positive = potentiation” value was 0.532% (inactive).

For the compound `CCCCCC(=O)NC(NC(=S)N1CCOCC1)C(Cl)(Cl)Cl` (configuration not stated), the “activity change, positive = potentiation” value is -38.2% (inactive).

For the compound `COc1ccc(C(=O)Nc2ccc3ncccc3c2)cc1`, the “activity change, positive = potentiation” value was -33.5% (inactive).

As for `CCOC(=O)N1CCN(CCC(=O)Nc2cccc(Cl)c2C)CC1`, the “activity change, positive = potentiation” value was -5.78% (inactive).

For `CC(=O)CC(C)(C)S(=O)(=O)c1ccc(NC(C)=O)cc1`, the “activity change, positive = potentiation” value was -0.365% (inactive).

In the case of `O=C(O)c1ccc(NC(=O)c2ccccc2Br)c(NC(=O)c2ccccc2Br)c1`, the “activity change, positive = potentiation” value is -9.56% (inactive).

As for `COc1ccc(C(=O)N(C)C2CCCN(Cc3ccccc3F)C2)cc1OC` (configuration not stated), the “activity change, positive = potentiation” value was -1.05% (inactive).

Take `CCn1c(Cc2c(C)[nH]c3ccccc23)nnc1SCC(=O)NCc1ccccc1`: the “activity change, positive = potentiation” value was 12.1% (inactive).

Consider `O=C(Cc1cccs1)Nc1cccc(-c2ccc3nncn3n2)c1`, for which the “activity change, positive = potentiation” value is 6.87% (inactive).

For `COc1ccc(CNC(=O)C2(CC3CC(c4ccccc4)=NO3)CCN(C(=O)C3CCCC3)CC2)cc1` (configuration not stated), the “activity change, positive = potentiation” value is -5.73% (inactive).

Take `O=C(O/N=C1\CCS(=O)(=O)c2sccc21)c1c(F)cccc1F`: the “activity change, positive = potentiation” value was 6.48% (inactive).

Regarding `Cn1ncc([N+](=O)[O-])c1C(=O)Nc1ccccc1`, the “activity change, positive = potentiation” value is -1.33% (inactive).

Take `NC(=O)c1ccc(-n2nnnc2Oc2ccccc2C(=O)N2CCOCC2)cc1`: the “activity change, positive = potentiation” value is 1.65% (inactive).

Consider `COc1cc2[nH]c(C(=O)Nc3ccc(F)cc3)cc2c(OC)c1OC`, for which the “activity change, positive = potentiation” value is -38.3% (inactive).

Take `O=C1c2ccc(Oc3ccc([N+](=O)[O-])cc3)cc2C(=O)N1CCCO`: the “activity change, positive = potentiation” value was -2.6% (inactive).

Regarding `CN1CCN(S(=O)(=O)c2ccc(NC(=O)c3ccc(F)cc3)cc2)CC1`, the “activity change, positive = potentiation” value was -2.3% (inactive).

In the case of `CC(Oc1cccc(Cl)c1)C(=O)Nc1nc(-c2ccccn2)cs1` (configuration not stated), the “activity change, positive = potentiation” value is -5.61% (inactive).

As to `Cc1cc(C)c(C(=O)N2CCCC(Nc3ccc(C)c(C)c3)C2)o1` (configuration not stated), the “activity change, positive = potentiation” value is -38.2% (inactive).

As for `Cc1[nH]c2ccccc2c1-c1nc2ccccc2[nH]1`, the “activity change, positive = potentiation” value is -11.8% (inactive).

For the compound `CSc1ncccc1C(=O)OCc1ccc(Br)cc1`, the “activity change, positive = potentiation” value was -6.08% (inactive).

As for `COc1ccc(-c2nn(-c3ccccc3)cc2C(=O)NC(=S)Nc2cc(Cl)ccc2Cl)cc1`, the “activity change, positive = potentiation” value is -10.8% (inactive).

Turning to `CCOCCCn1c(=S)[nH]c2cc(C(=O)N3CCC(C(N)=O)(N4CCCCC4)CC3)ccc2c1=O`, the “activity change, positive = potentiation” value was -7.29% (inactive).

For `CCOc1c(Nc2ccc(C(C)C)cc2)c(=O)c1=O`, the “activity change, positive = potentiation” value was -36.4% (inactive).

`O=C(Cc1cccs1)Nc1cccc(-c2nnc(-c3ccco3)o2)c1`: the “activity change, positive = potentiation” value was -4.78% (inactive).

Regarding `O=C(NCc1ccncc1)c1ccc(Oc2ccccc2)cc1`, the “activity change, positive = potentiation” value is -35.7% (inactive).

In the case of `CC(C)C[C@H](NC(=O)c1[nH]cnc1C(=O)N[C@@H](Cc1ccccc1)C(=O)OC(C)(C)C)C(=O)OC(C)(C)C`, the “activity change, positive = potentiation” value was -33.7% (inactive).

`CC(C)(C)C(=O)CSc1ncnc2c1cnn2Cc1ccccc1`: the “activity change, positive = potentiation” value is -37.9% (inactive).

Regarding `CCC(CO)NCc1ccc(OCC(O)c2ccccc2)c(OC)c1` (configuration not stated), the “activity change, positive = potentiation” value was -0.957% (inactive).

Take `COc1c(O)ccc(/C=N\NC(=O)c2ccc3c(c2)OCO3)c1[N+](=O)[O-]`: the “activity change, positive = potentiation” value was -5.8% (inactive).

`O=C(CCCCn1c(=O)c2ccccc2n(CC(=O)NC2CCCC2)c1=O)NCc1ccco1`: the “activity change, positive = potentiation” value is -5.96% (inactive).

On to `CC(=O)c1cccc(NC(=O)/C(=C\c2cccnc2)NC(=O)c2ccc(C)cc2)c1`, for which the “activity change, positive = potentiation” value is 3.38% (inactive).

In the case of `C=C(C)c1cccc(C(C)(C)NC(=O)Nc2cccnc2)c1`, the “activity change, positive = potentiation” value was -37.9% (inactive).

With `COCCn1cnnc1SCC(=O)Nc1cc(OC)c([N+](=O)[O-])cc1C`, the “activity change, positive = potentiation” value is -6.14% (inactive).

`Cc1ccc(NC(=O)CN(C)C(C)C(=O)Nc2ccc(S(=O)(=O)N3CCCC3)cc2)cc1` (configuration not stated): the “activity change, positive = potentiation” value was -4.26% (inactive).

As to `O=C(NCc1cccnc1)c1ccc(-c2ccc(Cl)cc2)o1`, the “activity change, positive = potentiation” value was -37.5% (inactive).

With `CC(C)=NOCC(=O)Nn1c(COc2ccccc2)nc2ccccc2c1=O`, the “activity change, positive = potentiation” value is 4.02% (inactive).

For `O=C(Nc1ccc(F)cc1)c1ccc2ncsc2c1`, the “activity change, positive = potentiation” value was -36.9% (inactive).

With `CC(=O)Oc1ccc(/C=C/c2nc3ccccc3c(=O)o2)cc1`, the “activity change, positive = potentiation” value is -8.54% (inactive).

`CCOc1ccc(OCCC(=O)N(CC(=O)Nc2ccccc2C(F)(F)F)Cc2ccco2)cc1`: the “activity change, positive = potentiation” value is -7.83% (inactive).

Turning to `CN(C)/C=C/C(=O)c1nnn(C2CCCCC2)c1NC1CCCCC1`, the “activity change, positive = potentiation” value was -35.6% (inactive).

For the origin of these results see PubChem BioAssay AID623959 (National Center for Advancing Translational Sciences (NCATS), 2012).
